The source of these data is PubChem BioAssay (Tox21).

Records with an inconclusive call do not appear. Active and inactive are the calls of the source. Unless noted, the call rests on the fitted dose curve.

Experiment [1] is described as follows: Nuclear factor erythroid 2-related factor 2/antioxidant responsive element (Nrf2/ARE) small molecule agonists: qHTS cell viability counter screen in human keratinocytes (AID 1919968; active means well fitted curve in the direction sought with a large enough effect in the repeat runs; an effect the other way counts as inactive or inconclusive; further: nearly all actives have a fitted effect of over 55% in size; further: potency means the concentration at half of the fitted maximal effect). The essentials:
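Seed 1,500 KeratinoSens cells per well, then incubate 5 h at 37 C/5% CO2. Add compounds in DMSO and incubate 23 h. Add CellTiter-Fluor, wait 1 h and read fluorescence.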
A general note: In qHTS, concentration-response curves come from the screen itself.

Experiment [2] can be described thus: Nuclear factor erythroid 2-related factor 2/antioxidant responsive element (Nrf2/ARE) small molecule agonists: luciferase reporter gene qHTS assay in human keratinocytes (AID 1919969). Further: nearly all actives have a fitted effect of over 35% in size. Further: potency means the concentration at half of the fitted maximal effect. On the technique in general: A reporter such as luciferase makes a cellular process visible.
Experiment [3] has as its target Gonadotropin-releasing hormone receptor (Homo sapiens) (UniProt P30968). In words: Human gonadotropin-releasing hormone receptor (GnRHR) small molecule agonists, calcium flux assay in GnRHR-HEK293 cells (AID 1920063). Further: nearly all actives have a fitted effect of over 35% in size. An outline of the steps: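 Cells: HEK293 stably expressing human GnRHR. Steps: overnight (18 h) culture, 1 h calcium dye loading at 37 C, compound addition, kinetic fluorescence read at 480/540 nm. Each compound tested at 15 concentrations in triplicate.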
A general note: A change in cytosolic calcium serves as a functional read-out for many receptors and channels.

The target of experiment [4] is KiSS-1 receptor (Homo sapiens) (UniProt Q969F8). In words: Human kisspeptin (KISS1R) small molecule agonists, calcium flux assay in KISS1R-HEK293 cells (AID 1920064; active means well fitted curve in the direction sought with a large enough effect in the repeat runs; an effect the other way counts as inactive or inconclusive). An outline of the steps: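 Cells plated and incubated 18 h; dye added, 1 h at 37 C; compounds in DMSO pinned in; signal read at 480/540 nm every second for 3 min. Each compound tested at 15 concentrations in triplicate.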

Experiment [5] can be described thus: G protein-coupled receptor (GPCR) small molecule agonists, calcium flux assay: HEK293 wild type cell line counter screen (AID 1920065). The essentials:
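Counter-screen of the Tox21 10K library for non-specific calcium release: dye-loaded cells received compounds in DMSO and were monitored by kinetic fluorescence (480/540 nm, 3 min). Fifteen concentrations, run in triplicate.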

Experiment [6] can be described thus: p53 small molecule agonists, cell-based qHTS assay with human liver microsomes (AID 1963577).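 Further: p53 response element beta-lactamase reporter cells with liver microsomes plus NADPH.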 An outline of the steps:
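Metabolically competent format: test substances, human liver microsomes and NADPH (both 0.5 mg/mL final) incubated with p53RE-bla cells 16 h at 37 C. Beta-lactamase reporter signal then quantified by fluorescence.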

Experiment [7] is described as follows: p53 small molecule agonists, cell-based qHTS assay with rat liver microsomes (AID 1963578). An outline of the steps:
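Each plate received p53RE-bla cells, then compound, then rat liver microsomes and NADPH (both 0.5 mg/mL final). Plates were held 16 h at 37 C, and beta-lactamase activity was detected with LiveBLAzer over 2 h.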

Experiment [8] can be described thus: p53 small molecule agonists, cell-based qHTS assay with human liver microsomes: qHTS cell viability counter screen (AID 1963579). Further: nearly all actives have a fitted effect of over 45% in size. Further: potency means the concentration at half of the fitted maximal effect. An outline of the steps: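 Tox21 library compounds, delivered from DMSO stocks, were tested on p53RE-bla cells together with 0.5 mg/mL human liver microsomes and 0.5 mg/mL NADPH (final) over 16 h at 37 C; CellTiter-Glo luminescence served as the cytotoxicity measure.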

Experiment [9] in a line: p53 small molecule agonists, cell-based qHTS assay with rat liver microsomes: qHTS cell viability counter screen (AID 1963580). Further: nearly all actives have a fitted effect of over 45% in size. Further: potency means the concentration at half of the fitted maximal effect. An outline of the steps:
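HCT-116 p53RE-bla, 4,000 cells/well, 5 h pre-incubation; cpd + rat liver microsomes 0.5 mg/mL + NADPH 0.5 mg/mL (final); 16 h, 37 C; CellTiter-Glo, 30 min RT; luminescence.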

A short description of experiment [10]: p53 small molecule agonists, cell-based qHTS assay: qHTS cell viability counter screen (AID 1963581). Further: nearly all actives have a fitted effect of over 45% in size. Further: potency means the concentration at half of the fitted maximal effect. An outline of the steps: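 Cells: HCT-116 with p53 response element-driven beta-lactamase. Treatment: 16 h, 37 C, compounds in DMSO. Read: CellTiter-Glo luminescence after 30 min RT.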
The target of experiment [11] is 5-hydroxytryptamine receptor 2A (Homo sapiens) (UniProt P28223). In words: 5-hydroxytryptamine receptor 2A (HTR2A) small molecule agonists, cell-based qHTS assay (AID 1963587). Further: nearly all actives have a fitted effect of over 30% in size. The essentials: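 Kinetic calcium-flux fluorescence (2 min, 1 sec intervals) after compound addition in agonist mode. HTR2A-CHO cells were cultured 18 h, then dye-loaded 1 h at 37 C.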
Experiment [12] concerns the target Muscarinic acetylcholine receptor M1 (Homo sapiens) (UniProt P11229). In words: Cholinergic receptor muscarinic 1 (CHRM1) small molecule antagonists, cell-based qHTS assay (AID 1963588). Further: nearly all actives have a fitted effect of over 40% in size. Further: potency means the concentration at half of the fitted maximal effect. The essentials: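 CHRM1-CHO calcium-flux assay, antagonist mode. Cells were seeded 18 h, dye-loaded 1 h at 37 C and given compound for 5 min at RT, then acetylcholine was added at 50nM. FDSS fluorescence was read 3 min; 15 concentrations, three runs.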

Experiment [13] shares this target. Put plainly: Cholinergic receptor muscarinic 1 (CHRM1) small molecule agonists, cell-based qHTS assay (AID 1963589). Further: nearly all actives have a fitted effect of over 35% in size. An outline of the steps: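 Agonist-mode qHTS in CHO cells stably carrying human muscarinic M1. Intracellular calcium is tracked by fluorescence every second after compound transfer; each compound runs at 15 concentrations in three independent runs.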

Experiment [14] in a line: cAMP Responsive Elements (CRE) small molecule agonists, cell-based qHTS assay (AID 1963590). The essentials: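 Agonist mode qHTS in CRE-bla HEK 293T cells: compounds dosed from DMSO for 3 h at 37 C/5% CO2, followed by LiveBLAzer B/G FRET substrate for 2 h at room temperature.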
The nature of experiment [15]: cAMP Responsive Elements (CRE) small molecule antagonists, cell-based qHTS assay (AID 1963591; active means well fitted inhibition curve with a large enough effect in the signal ratio in the repeat runs, not every such curve was filed as active; the % refers to the signal ratio). An outline of the steps:
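Antagonist mode: test compounds are co-incubated with the adenylyl cyclase activator NKH477 (0.25 uM final) on CRE-bla HEK293T cells for 3 h at 37 °C, followed by LiveBLAzer substrate loading.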

Experiment [16] has as its target Beta-2 adrenergic receptor (Homo sapiens) (UniProt P07550). Put plainly: Adrenergic beta2 receptor (ADRB2) small molecule antagonists, cell-based qHTS assay (AID 1963592). Further: series mostly up to about 92 µM; nearly all actives have a fitted effect of over 50% in size. The essentials:
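Cells (CHO, stable ADRB2 overexpression) incubated 18-20hr at 37C; compounds added from DMSO; agonist mix (1nM isoproterenol, 100uM IBMX, 25uM Ro-20-1724) added; 0.5hr RT; d2-cAMP and anti-cAMP-cryptate added; 1hr RT; 665/615 nm read.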

Experiment [17] shares this target. Put plainly: Adrenergic beta2 receptor (ADRB2) small molecule agonists, cell-based qHTS assay (AID 1963593).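 Further: CHO cells stably overexpressing human ADRB2.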 The essentials:
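CHO cells stably over-expressing ADRB2 were plated overnight at 37C, then dosed with compounds plus a stimulation mix containing 100uM IBMX and 25uM Ro-20-1724 for 0.5hr at room temperature. cAMP was measured by HTRF competition, 1hr.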

Experiment [18] addresses D(2) dopamine receptor (Homo sapiens) (UniProt P14416). In words: Dopamine D2 receptor (DRD2) small molecule agonists, cell-based qHTS assay (AID 1963594). Further: nearly all actives have a fitted effect of over 35% in size. The essentials:
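cAMP accumulation in DRD2-HEK293 cells measured by HTRF after 1 h detection; compounds added 10 min before NKH477 (200nM […]) forskolin-analogue stimulation, 30 min at room temperature, with Ro20-1724 present at 0.1 mM final.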

Experiment [19] shares this target. Put plainly: Dopamine D2 receptor (DRD2) small molecule antagonists, cell-based qHTS assay (AID 1963595; active means well fitted inhibition curve with a large enough effect in the signal ratio in the repeat runs, with a control signal flat; the % refers to the signal ratio). The essentials: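 Human DRD2 antagonist qHTS measuring cAMP by HTRF. The cells are exposed to compound for 10 min, then to NKH477 (200 nM) and quinpirole (12 nM) for 30 min at RT, with Ro20-1724 (0.1 mM) present throughout.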

Sequence of Muscarinic acetylcholine receptor M1 (Homo sapiens) (P11229 whole entry, looked up): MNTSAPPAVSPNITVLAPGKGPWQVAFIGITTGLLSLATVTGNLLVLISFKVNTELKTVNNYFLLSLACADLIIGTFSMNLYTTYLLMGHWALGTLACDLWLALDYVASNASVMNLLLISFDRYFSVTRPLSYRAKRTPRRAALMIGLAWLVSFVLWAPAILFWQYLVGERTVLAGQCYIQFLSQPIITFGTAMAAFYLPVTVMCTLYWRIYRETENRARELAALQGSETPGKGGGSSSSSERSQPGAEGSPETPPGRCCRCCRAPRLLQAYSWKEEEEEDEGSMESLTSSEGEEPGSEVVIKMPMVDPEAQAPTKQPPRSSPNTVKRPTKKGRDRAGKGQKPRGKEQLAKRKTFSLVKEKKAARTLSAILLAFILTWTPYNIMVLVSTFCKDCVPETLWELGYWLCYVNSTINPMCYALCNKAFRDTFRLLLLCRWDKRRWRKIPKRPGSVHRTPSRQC
Sequence of KiSS-1 receptor (Homo sapiens) (Q969F8 whole entry, looked up): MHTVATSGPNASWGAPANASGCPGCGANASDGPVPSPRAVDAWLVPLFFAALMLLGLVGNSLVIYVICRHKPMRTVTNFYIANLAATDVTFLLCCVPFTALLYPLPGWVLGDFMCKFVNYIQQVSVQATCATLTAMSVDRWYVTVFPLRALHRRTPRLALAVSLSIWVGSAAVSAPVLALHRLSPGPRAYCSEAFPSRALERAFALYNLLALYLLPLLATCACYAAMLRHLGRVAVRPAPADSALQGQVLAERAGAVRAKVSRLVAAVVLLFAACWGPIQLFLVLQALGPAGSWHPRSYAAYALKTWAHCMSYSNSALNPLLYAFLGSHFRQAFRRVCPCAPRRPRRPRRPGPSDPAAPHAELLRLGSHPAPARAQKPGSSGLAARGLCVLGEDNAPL
Sequence of Gonadotropin-releasing hormone receptor (Homo sapiens) (P30968 whole entry, looked up): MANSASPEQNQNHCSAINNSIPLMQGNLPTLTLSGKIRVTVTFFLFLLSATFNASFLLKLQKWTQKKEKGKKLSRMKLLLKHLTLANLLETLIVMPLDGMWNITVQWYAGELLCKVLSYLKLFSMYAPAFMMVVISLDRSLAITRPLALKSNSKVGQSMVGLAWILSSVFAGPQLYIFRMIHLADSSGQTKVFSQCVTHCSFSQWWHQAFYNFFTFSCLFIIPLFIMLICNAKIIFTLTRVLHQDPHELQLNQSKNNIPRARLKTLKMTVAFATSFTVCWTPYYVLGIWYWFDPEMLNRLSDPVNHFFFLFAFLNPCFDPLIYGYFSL
Sequence of Beta-2 adrenergic receptor (Homo sapiens) (P07550 whole entry, looked up): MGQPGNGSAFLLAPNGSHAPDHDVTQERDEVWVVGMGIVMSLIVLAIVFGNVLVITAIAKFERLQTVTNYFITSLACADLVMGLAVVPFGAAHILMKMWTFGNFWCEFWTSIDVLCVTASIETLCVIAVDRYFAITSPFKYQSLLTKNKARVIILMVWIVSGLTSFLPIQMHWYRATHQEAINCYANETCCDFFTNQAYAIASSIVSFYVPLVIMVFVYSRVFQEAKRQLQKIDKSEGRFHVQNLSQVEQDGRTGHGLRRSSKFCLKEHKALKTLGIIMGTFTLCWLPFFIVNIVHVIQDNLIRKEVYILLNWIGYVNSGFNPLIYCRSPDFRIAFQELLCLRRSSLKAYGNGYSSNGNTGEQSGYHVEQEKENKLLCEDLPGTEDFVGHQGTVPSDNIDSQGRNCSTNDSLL
Sequence of D(2) dopamine receptor (Homo sapiens) (P14416 whole entry, looked up): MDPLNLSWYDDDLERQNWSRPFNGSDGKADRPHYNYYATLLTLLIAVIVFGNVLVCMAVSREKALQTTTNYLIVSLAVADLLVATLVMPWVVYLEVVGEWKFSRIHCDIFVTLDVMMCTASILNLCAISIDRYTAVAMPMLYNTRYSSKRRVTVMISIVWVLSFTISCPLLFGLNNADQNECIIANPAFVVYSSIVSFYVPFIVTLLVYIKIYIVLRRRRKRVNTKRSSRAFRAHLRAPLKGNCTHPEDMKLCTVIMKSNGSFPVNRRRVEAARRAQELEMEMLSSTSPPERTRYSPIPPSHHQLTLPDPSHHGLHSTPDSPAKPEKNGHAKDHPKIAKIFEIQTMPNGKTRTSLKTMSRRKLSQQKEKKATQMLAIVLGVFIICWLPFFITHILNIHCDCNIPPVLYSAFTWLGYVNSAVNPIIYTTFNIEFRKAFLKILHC
Sequence of 5-hydroxytryptamine receptor 2A (Homo sapiens) (P28223 whole entry, looked up): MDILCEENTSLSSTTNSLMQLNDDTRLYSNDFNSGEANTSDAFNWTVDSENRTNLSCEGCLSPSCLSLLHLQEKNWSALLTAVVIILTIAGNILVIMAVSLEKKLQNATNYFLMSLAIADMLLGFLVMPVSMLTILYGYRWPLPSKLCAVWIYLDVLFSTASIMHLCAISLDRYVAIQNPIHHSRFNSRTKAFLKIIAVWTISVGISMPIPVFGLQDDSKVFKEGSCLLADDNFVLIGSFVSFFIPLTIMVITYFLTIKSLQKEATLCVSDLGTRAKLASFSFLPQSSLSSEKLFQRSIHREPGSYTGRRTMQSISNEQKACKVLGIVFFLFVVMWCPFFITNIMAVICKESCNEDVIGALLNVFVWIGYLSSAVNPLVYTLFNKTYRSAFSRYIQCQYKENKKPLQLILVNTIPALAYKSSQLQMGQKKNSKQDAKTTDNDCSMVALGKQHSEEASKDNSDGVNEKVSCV

Take `O=S1(=O)CC(Cl)(Cl)C(Cl)(Cl)C1`: the Potency is 6.11 µM (active) in [1]; 2.43 µM (active) in experiment [2]; 5.76 µM (active) in experiment [8]; 18.2 µM (active) in experiment [9]; 16.2 µM (active) in [10]. The Potency result in experiment [3], in experiment [6], in experiment [7], in experiment [11], in [12] and in experiment [13] was “inactive” each time. The outcome in experiment [4] and in [5] was inactive.
`CN(C[C@@H](CC[N+]12CCC(C3CCCCC3)(CC1)CC2)c1ccc(Cl)c(Cl)c1)C(=O)c1cc(C(F)(F)F)cc(C(F)(F)F)c1`: the Potency in [1] was 61.1 µM (active); in experiment [2], 24.3 µM (active); in experiment [8], 36.3 µM (active); in experiment [9], 40.8 µM (active); in experiment [12], 0.0942 µM (active). Moreover, the Potency result in experiment [3], in experiment [6], in experiment [7], in experiment [10] and in experiment [11] was “inactive” throughout. Besides, the result in experiment [4] and in experiment [5] was inactive.
Take `COCCCN1CCC(NC(=O)c2cc(Cl)c(N)c3c2OCC3)CC1`: the Potency result in [1], in experiment [2], in [3], in experiment [6], in experiment [7] and in experiment [8] was “inactive” in each case. Moreover, the Potency entry in experiment [9], in experiment [10], in experiment [11], in experiment [12], in experiment [13] and in [14] was “inactive” each time. Also, the Potency result in experiment [15], in experiment [16], in experiment [17], in experiment [18] and in experiment [19] was “inactive” throughout. The outcome in experiment [4] and in [5] was inactive.
With `CCCCOC(=O)/C=C\C(=O)OCCCC`, the Potency entry in [1], in [3], in experiment [6], in experiment [7], in experiment [8] and in experiment [9] was “inactive” in each case. The Potency entry in [10], in [11], in experiment [12], in experiment [13], in [14] and in [15] was “inactive” throughout. For the same compound, the Potency result in experiment [16] and in experiment [18] was “inactive” in each case. Moreover, in experiment [2], the Potency is 25.2 µM (active). In addition, the outcome in experiment [4] and in experiment [5] was inactive.
As for `C=CCCCC`, the Potency result in experiment [1], in experiment [2], in experiment [3], in [6], in [7] and in [8] was “inactive” each time. The Potency entry in experiment [9], in experiment [10], in [11], in experiment [12], in [13] and in [14] was “inactive” in each case. Moreover, the Potency result in experiment [15], in [18] and in experiment [19] was “inactive” in each case. Also, the outcome in experiment [4] and in experiment [5] was inactive.
On to `CCOC(=O)Nc1ccc(NCc2ccc(F)cc2)nc1N`, for which the Potency result in experiment [1], in [2], in experiment [3], in [6], in experiment [7] and in experiment [8] was “inactive” in each case. Also, the Potency result in experiment [9], in experiment [10], in experiment [11], in experiment [12], in [13] and in [14] was “inactive” throughout. Further, the Potency entry in experiment [16] and in [19] was “inactive” in each case. Besides, the result in experiment [4] and in [5] was inactive.
For `COc1cc2c(cc1OC)C(=O)CC2`, the Potency result in experiment [1], in experiment [2], in [3], in experiment [6], in experiment [7] and in experiment [8] was “inactive” throughout. The Potency result in experiment [9], in experiment [10], in experiment [11], in experiment [12], in experiment [13] and in experiment [14] was “inactive” each time. Also, the Potency result in experiment [15], in experiment [16], in experiment [18] and in experiment [19] was “inactive” throughout. The outcome in experiment [4] and in experiment [5] was inactive.
Turning to `C[Si](C)(CCCN)O[Si](C)(C)CCCN`, the Potency result in [1], in experiment [2], in [3], in [6], in experiment [7] and in experiment [8] was “inactive” in each case. For the same compound, the Potency result in experiment [9], in experiment [10], in experiment [11], in [12], in [13] and in experiment [14] was “inactive” throughout. Further, the Potency result in experiment [15], in [16], in experiment [17], in [18] and in experiment [19] was “inactive” in each case. Further, the result in experiment [4] and in experiment [5] was inactive.
